Experimental data taken from PubChem BioAssay (NCI).
Compounds without any hit were thinned out: in the full panel of roughly 83,000, 20% have a hit.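 Compound tested at a single concentration for 48 hours in 96-well plates; a percent growth value below 10 was scored as active.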 Values without a mark were called inactive. Activity calls are given as the source filed them.

Tests used:
Experiment in all cases: NCI-60 one-dose screen, 48 h (100 = growth as untreated, 0 = no growth, -100 = all killed)
Conditions in all cases: 10 µM unless noted
HCT-15 colon = test system: HCT-15 colon
HT29 colon = test system: HT29 colon
SNB-75 CNS = test system: SNB-75 CNS
SNB-19 CNS = test system: SNB-19 CNS
U251 CNS = test system: U251 CNS
PC-3 prostate = test system: PC-3 prostate
SK-MEL-5 melanoma = test system: SK-MEL-5 melanoma
UACC-62 melanoma = test system: UACC-62 melanoma
LOX IMVI melanoma = test system: LOX IMVI melanoma
SK-MEL-28 melanoma = test system: SK-MEL-28 melanoma
SK-MEL-2 melanoma = test system: SK-MEL-2 melanoma
SN12C renal = test system: SN12C renal
UO-31 renal = test system: UO-31 renal
TK-10 renal = test system: TK-10 renal
ACHN renal = test system: ACHN renal
A498 renal = test system: A498 renal
CCRF-CEM leukemia = test system: CCRF-CEM leukemia
MOLT-4 leukemia = test system: MOLT-4 leukemia
CAKI-1 renal = test system: CAKI-1 renal
EKVX NSCLC = test system: EKVX NSCLC

SMILES	growth (HCT-15 colon)	growth (HT29 colon)	growth (SNB-75 CNS)	growth (SNB-19 CNS)	growth (U251 CNS)	growth (PC-3 prostate)	growth (SK-MEL-5 melanoma)	growth (UACC-62 melanoma)	growth (LOX IMVI melanoma)	growth (SK-MEL-28 melanoma)	growth (SK-MEL-2 melanoma)	growth (SN12C renal)	growth (UO-31 renal)	growth (TK-10 renal)	growth (ACHN renal)	growth (A498 renal)	growth (CCRF-CEM leukemia)	growth (MOLT-4 leukemia)	growth (CAKI-1 renal)	growth (EKVX NSCLC)
Nc1nc2c(nnn2Cc2ccc(Cl)c(Cl)c2)c(=O)[nH]1	98.7%	100%	90.5%	95.1%	96.6%	79.3%	107%	73.9%	93.9%	111%	90.1%	89.9%	69.2%	103%	92.4%	85.5%	81.2%	93.8%		
CCOC(=O)C(C(=O)OCC)C1CCCCC1	99%	102%	87.6%	102%	86%	94.3%	109%	99.2%	110%	106%	110%	106%	91.8%	101%	102%	107%		102%		
COc1cccc(C=Nc2cc(C(C)C)c(O)cc2C)c1O	96%	103%	88.3%	93.2%	96%	92.8%	104%	91.9%	94.8%	116%	102%	95%	72.4%	99.8%	100%	75.7%	35%	98.2%		
CC(C)CNc1nc(N=[N+]=[N-])nc(NCC(C)C)n1	54% [100 µM]	60.4% [100 µM]	37.3% [100 µM]	54.8% [100 µM]	61.9% [100 µM]	23.3% [100 µM]	54.6% [100 µM]	59.1% [100 µM]	72.6% [100 µM]	76.9% [100 µM]	71.9% [100 µM]	70.8% [100 µM]	47.3% [100 µM]	77.5% [100 µM]	53.6% [100 µM]	35.5% [100 µM]		34.4% [100 µM]	4.03% [100 µM] (active)	
CC(C)OP(=O)(OC(C)C)c1ncc(-c2ccc(C(F)(F)F)cc2)c(NC2CCCCCC2)n1	-7.06% [33.3 µM] (active)	-68.3% [33.3 µM] (active)	-18.6% [33.3 µM] (active)	-27.9% [33.3 µM] (active)	-87.4% [33.3 µM] (active)	-68% [33.3 µM] (active)	-87.2% [33.3 µM] (active)	-64.8% [33.3 µM] (active)	-63.3% [33.3 µM] (active)	-74.5% [33.3 µM] (active)	-85.1% [33.3 µM] (active)	-72.9% [33.3 µM] (active)	-91.5% [33.3 µM] (active)	1.08% [33.3 µM] (active)	-1.03% [33.3 µM] (active)	-94% [33.3 µM] (active)		-46.2% [33.3 µM] (active)	-29.4% [33.3 µM] (active)	
Cc1ccc(C2=NNC(c3sc(Cl)nc3Cl)C2)cc1 (centres undefined)	77.3%	107%	96%	92%	99.1%	93.6%	88.9%	89.9%	9.94% (active)	102%	89.3%	40.8%	78.3%	133%	112%	97.2%		8.29% (active)	96.6%	
COc1cccc(-c2nc3cc(NC(=O)c4ccc(Cl)c(C#N)c4)ccc3o2)c1	51.6%	-3.37% (active)	-2.82% (active)	5.09% (active)	-12.9% (active)	14.4%	5.38% (active)	38.6%	21.9%	-7.87% (active)	63.8%	40.2%	34.3%	-12.5% (active)	36.2%	61.6%	71.1%	78.4%	26.4%	
CCn1cnc(C[C@H](NC(=O)[C@H](CCCCNC(=O)Nc2cc(C(F)(F)F)cc(C(F)(F)F)c2)NC(=O)Nc2cc(C(F)(F)F)cc(C(F)(F)F)c2)C(=O)OC)c1	48.1% [100 µM]	-99.4% [100 µM] (active)	-36.4% [100 µM] (active)	-36.5% [100 µM] (active)	-100% [100 µM] (active)	-38.5% [100 µM] (active)	-100% [100 µM] (active)	-88.3% [100 µM] (active)	-100% [100 µM] (active)	-99.5% [100 µM] (active)	-100% [100 µM] (active)	-6.45% [100 µM] (active)		-36.5% [100 µM] (active)	-40.4% [100 µM] (active)	-52.4% [100 µM] (active)		-33.8% [100 µM] (active)	68.4% [100 µM]	
O=c1c2ccccc2c2nccn2c2cc(Cl)ccc12	129%	83.8%	73.3%	119%	105%	72.5%	72.6%	129%	95.4%		81.5%	112%	70.7%	137%	138%	77.9%	34%	-54.9% (active)	75.2%	83.2%
Cc1cc2c(cc1C)[n+](Cc1ccc3ccccc3c1)cn2Cc1ccc2ccccc2c1	-77.4% (active)	-83.3% (active)	-73.6% (active)	-77.2% (active)	-91.6% (active)	-84% (active)	-99.2% (active)	-80.5% (active)	-86.7% (active)	-91.9% (active)		-87.2% (active)	-57.1% (active)	-87.7% (active)	-63.9% (active)	-68% (active)	-35.1% (active)	-64.1% (active)		-64.3% (active)
O=C(Nc1nn2c(-c3cc(C(F)(F)F)cc(C(F)(F)F)c3)nnc2s1)C1CCCC1	13.6%	-28.7% (active)	37.9%	26.6%	4.37% (active)	8.85% (active)	-69.6% (active)	7.5% (active)	13.1%	30.4%		11.6%	8.94% (active)	-30.4% (active)	8.22% (active)	-21.8% (active)	13.8%	-10.2% (active)	7.75% (active)	21.7%
O=C(CN1CCN(c2ccc(Cl)cc2)CC1)N1CCN(c2nnc(-c3ccc(Cl)cc3)c(-c3ccc(Cl)cc3)n2)CC1	59%	57.3%	75.6%	78%	74.2%	30.5%	58.2%	69.9%	51.8%	93.6%		75.5%	37.9%	102%	68.5%	56.9%	10.4%	-40.9% (active)	168%	71.2%
Cc1sc2nc(NCc3ccccc3)[nH]c(=O)c2c1C	33.2%	13.3%	46.1%	69%	30.8%	48.1%	45.5%	42.5%	53%	69.5%		68.5%	74.6%	67%	84%	48.9%	58.9%	44%		70.3%
O=CN1N=C(c2ccc(Cl)cc2)CC1c1cccc(Nc2ccnc3cc(Cl)ccc23)c1 (centres undefined)	16.9%	3.98% (active)	1.24% (active)	43.3%	13%	12.8%	-63.2% (active)	30.3%	11.3%	39.3%		34.5%	19.5%	23%	31.5%	9.76% (active)	13.6%	4.5% (active)		30.3%
